Results published in PubChem BioAssay (EPA / NIEHS).
Active and inactive are the calls of the source. The calls were made as follows: active = hit-call score of the fitted dose curve at least 0.9, where 1 is the maximum; inactive = score below 0.9.

Experiments:
Settings in all cases: mRNA level, 48 h; actives raise or lower the signal
[1] = read-out: Lipoprotein lipase (LPL), LPL (gene 4023); experiment: LTEA_HepaRG_LPL: Life Technologies and Expression Analysis (LTEA) Assay for Lipoprotein lipase (LPL) using HepaRG (AID 2283515)
Outline: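 Differentiated human HepaRG cells in serum-free induction medium were exposed in duplicate for 48 h to eight half-log concentrations (top 100 uM) in 0.5% DMSO. LPL mRNA was quantified by TaqMan qRT-PCR, normalized to ACTB, GAPDH and POLR2A.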

[2] = read-out: MicroRNA 122 (MIR122), gene 406906; experiment: LTEA_HepaRG_MIR122: Life Technologies and Expression Analysis (LTEA) Assay for MicroRNA 122 (MIR122) using HepaRG (AID 2283516); also: the transcript read is the microRNA miR-122
Outline: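 HepaRG, 48 h exposure, 8-pt half-log from 100 uM, 0.5% DMSO; TaqMan qRT-PCR; bidirectional fit vs DMSO.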

MYC, MYC (gene 4609) = experiment: LTEA_HepaRG_MYC: Life Technologies and Expression Analysis (LTEA) Assay for MYC using HepaRG (AID 2283518)
Outline: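 Expression changes were scored by TaqMan qRT-PCR with ACTB, GAPDH and POLR2A normalization. Cultures in serum-free induction medium received duplicate 8-point concentration series, highest 100 uM, for 48 h; DMSO (0.5%) served as baseline.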

[3] = read-out: matrix metalloproteinase-3 (MMP3), MMP3 (gene 4314); experiment: LTEA_HepaRG_MMP3: Life Technologies and Expression Analysis (LTEA) Assay for matrix metalloproteinase-3 (MMP3) using HepaRG (AID 2283519)
Outline: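 Differentiated human HepaRG cells, plated 48 h on collagen I, were exposed in duplicate for 48 h in serum-free induction medium to eight half-log concentrations up to 100 uM in 0.5% DMSO. MMP3 mRNA was quantified by TaqMan qRT-PCR, normalised to ACTB, GAPDH and POLR2A.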

[4] = read-out: Paternally Expressed 10 (PEG10), PEG10 (gene 23089); experiment: LTEA_HepaRG_PEG10: Life Technologies and Expression Analysis (LTEA) Assay for Paternally Expressed 10 (PEG10) using HepaRG (AID 2283520);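 as to AC50: PEG10 transcript by qRT-PCR normalised to ACTB GAPDH and POLR2A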
Outline: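 Chemicals tested on HepaRG cells for 48 h, highest concentration 100 uM. PEG10 expression assessed by qRT-PCR relative to DMSO control.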

[5] = read-out: Nuclear factor NF-kappa-B p105 subunit (Homo sapiens) (UniProt P19838); experiment: LTEA_HepaRG_NFKB1: Life Technologies and Expression Analysis (LTEA) Assay for Nuclear Factor Kappa B Subunit 1 (NFKB1) using HepaRG (AID 2283521)
Outline: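 NFKB1 transcript was measured by TaqMan qRT-PCR on Fluidigm arrays, normalised to three housekeeping genes and fitted in both directions against 0.5% DMSO. HepaRG cells were dosed in duplicate for 48 h in serum-free induction medium, eight half-log steps from 100 uM.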

[6] = read-out: Protein phosphatase 2A (PPP2R4), PTPA (gene 5524); experiment: LTEA_HepaRG_PPP2R4: Life Technologies and Expression Analysis (LTEA) Assay for Protein phosphatase 2A (PPP2R4) using HepaRG (AID 2283522)
Outline: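 Gene-expression endpoint in HepaRG hepatic cells: 48 h treatment across eight half-log concentrations up to 100 uM in 0.5% DMSO. PPP2R4 mRNA by qRT-PCR, normalized to three endogenous control genes.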

[7] = read-out: Phosphatase and tensin (PTEN), PTEN (gene 5728); experiment: LTEA_HepaRG_PTEN: Life Technologies and Expression Analysis (LTEA) Assay for Phosphatase and tensin (PTEN) using HepaRG (AID 2283523)
Outline: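 Differentiated human HepaRG cells, plated 48 h then switched to serum-free induction medium, were exposed in duplicate for 48 h to eight half-log concentrations up to 100 uM in 0.5% DMSO. PTEN mRNA measured by TaqMan qRT-PCR, normalized to ACTB/GAPDH/POLR2A, bidirectional fit versus DMSO.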

[8] = read-out: solute carrier (SLC22A1), SLC22A1 (gene 6580); experiment: LTEA_HepaRG_SLC22A1: Life Technologies and Expression Analysis (LTEA) Assay for solute carrier (SLC22A1) using HepaRG (AID 2283524)
Outline: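 Human HepaRG cells were plated 48 h, switched to serum-free induction medium, then exposed in duplicate for 48 h to 8-point half-log series from 100 uM in 0.5% DMSO. SLC22A1 mRNA measured by qRT-PCR, normalized to ACTB/GAPDH/POLR2A, fitted bidirectionally versus DMSO.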

[9] = read-out: Pyruvate Dehydrogenase Kinase 4 (PDK4), PDK4 (gene 5166); experiment: LTEA_HepaRG_PDK4: Life Technologies and Expression Analysis (LTEA) Assay for Pyruvate Dehydrogenase Kinase 4 (PDK4) using HepaRG (AID 2283525)
Outline: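 Differentiated human HepaRG cells, pre-cultured 48 h, were exposed in duplicate for 48 h in serum-free induction medium to eight half-log concentrations up to 100 uM in 0.5% DMSO. PDK4 mRNA was quantified by qRT-PCR, normalized to ACTB, GAPDH and POLR2A, bidirectional fitting versus DMSO.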

[10] = read-out: NAD(P)H dehydrogenase [quinone] 1 (NQO1), NQO1 (gene 1728); experiment: LTEA_HepaRG_NQO1: Life Technologies and Expression Analysis (LTEA) Assay for NAD(P)H dehydrogenase [quinone] 1 (NQO1) using HepaRG (AID 2283526)
Outline: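 Human HepaRG hepatic cells received chemicals for 48 h in serum-free induction medium with 0.5% DMSO, up to 100 uM. Expression was assessed by TaqMan qRT-PCR against housekeeping controls and fitted bidirectionally against DMSO.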

[11] = read-out: Nuclear factor erythroid 2-related factor 2 (Homo sapiens) (UniProt Q16236); experiment: LTEA_HepaRG_NFE2L2: Life Technologies and Expression Analysis (LTEA) Assay for Nuclear factor erythroid 2-related factor 2 (NFE2L2) Transcription Factor using HepaRG (AID 2283527)
Outline: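 Differentiated human HepaRG cells in serum-free induction medium were exposed for 48 h to eight concentrations (top 100 uM, half-log dilutions, 0.5% DMSO), in duplicate. NFE2L2 mRNA was quantified by TaqMan qRT-PCR, normalized to ACTB, GAPDH and POLR2A, with bidirectional fitting versus DMSO.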

[12] = read-out: succinate dehydrogenase complex iron sulfur subunit B (SDHB), SDHB (gene 6390); experiment: LTEA_HepaRG_SDHB: Life Technologies and Expression Analysis (LTEA) Assay for succinate dehydrogenase complex iron sulfur subunit B (SDHB) using HepaRG (AID 2283528)
Outline: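 SDHB transcript level read by TaqMan qRT-PCR, housekeeping-normalised (ACTB, GAPDH, POLR2A), after 48 h chemical treatment of plated HepaRG cells; eight concentrations top 100 uM, half-log steps, 0.5% DMSO, duplicates; fitted both directions against DMSO.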

[13] = read-out: Signal transducer and activator of transcription 3 (Homo sapiens) (UniProt P40763); experiment: LTEA_HepaRG_STAT3: Life Technologies and Expression Analysis (LTEA) Assay for Signal transducer and activator of transcription (STAT3) using HepaRG (AID 2283529)
Outline: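 Differentiated human HepaRG cells in serum-free induction medium were exposed in duplicate for 48 h to eight half-log concentrations up to 100 uM in 0.5% DMSO. STAT3 mRNA was quantified by TaqMan qRT-PCR, normalized to ACTB, GAPDH and POLR2A, and fitted bidirectionally against DMSO.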

[14] = read-out: solute carrier (SLCO1B1), SLCO1B1 (gene 10599); experiment: LTEA_HepaRG_SLCO1B1: Life Technologies and Expression Analysis (LTEA) Assay for solute carrier (SLCO1B1) using HepaRG (AID 2283530)
Outline: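 Human HepaRG cultures treated for 48 h with an eight-concentration half-log series topping at 100 uM; SLCO1B1 measured by qRT-PCR and fitted bidirectionally relative to DMSO.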

[15] = read-out: sulfotransferase 2A1 (SULT2A1), SULT2A1 (gene 6822); experiment: LTEA_HepaRG_SULT2A1: Life Technologies and Expression Analysis (LTEA) Assay for sulfotransferase 2A1 (SULT2A1) using HepaRG (AID 2283531)
Outline: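 Gene-expression endpoint in a human liver cell line: SULT2A1 mRNA change after 48 h chemical treatment, curves fitted in both directions relative to 0.5% DMSO vehicle. Concentrations spanned eight half-log steps from 100 uM.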

[16] = read-out: Transforming Growth Factor (TGFB1), TGFB1 (gene 7040); experiment: LTEA_HepaRG_TGFB1: Life Technologies and Expression Analysis (LTEA) Assay for Transforming Growth Factor (TGFB1) Transporter using HepaRG (AID 2283533)
Outline: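 Eight-point concentration-response (max 100 uM, half-log) in HepaRG under serum-free induction conditions, 48 h. TGFB1 mRNA by qRT-PCR, housekeeping-normalized.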

[17] = read-out: matrix metalloproteinase-10 (MMP10), MMP10 (gene 4319); experiment: LTEA_HepaRG_MMP10: Life Technologies and Expression Analysis (LTEA) Assay for matrix metalloproteinase-10 (MMP10) using HepaRG (AID 2283517)
Outline: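 HepaRG, collagen I, ~100,000 cells/well; serum-free induction medium; 48 h exposure, duplicate, 8-pt half-log to 100 uM, 0.5% DMSO. Readout: TaqMan qRT-PCR, normalized to ACTB/GAPDH/POLR2A; bidirectional fit vs DMSO.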

[18] = read-out: Transforming Growth Factor (TGFA), TGFA (gene 7039); experiment: LTEA_HepaRG_TGFA: Life Technologies and Expression Analysis (LTEA) Assay for Transforming Growth Factor (TGFA) using HepaRG (AID 2283532)
Outline: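 Differentiated human HepaRG cells, plated 48 h then switched to serum-free induction medium, were exposed in duplicate for 48 h to 8-point half-log series from 100 uM in 0.5% DMSO. TGFA mRNA measured by qRT-PCR, normalized to ACTB/GAPDH/POLR2A, bidirectional fit versus DMSO.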

Chain of Nuclear factor NF-kappa-B p105 subunit (Homo sapiens) (P19838 whole entry, looked up): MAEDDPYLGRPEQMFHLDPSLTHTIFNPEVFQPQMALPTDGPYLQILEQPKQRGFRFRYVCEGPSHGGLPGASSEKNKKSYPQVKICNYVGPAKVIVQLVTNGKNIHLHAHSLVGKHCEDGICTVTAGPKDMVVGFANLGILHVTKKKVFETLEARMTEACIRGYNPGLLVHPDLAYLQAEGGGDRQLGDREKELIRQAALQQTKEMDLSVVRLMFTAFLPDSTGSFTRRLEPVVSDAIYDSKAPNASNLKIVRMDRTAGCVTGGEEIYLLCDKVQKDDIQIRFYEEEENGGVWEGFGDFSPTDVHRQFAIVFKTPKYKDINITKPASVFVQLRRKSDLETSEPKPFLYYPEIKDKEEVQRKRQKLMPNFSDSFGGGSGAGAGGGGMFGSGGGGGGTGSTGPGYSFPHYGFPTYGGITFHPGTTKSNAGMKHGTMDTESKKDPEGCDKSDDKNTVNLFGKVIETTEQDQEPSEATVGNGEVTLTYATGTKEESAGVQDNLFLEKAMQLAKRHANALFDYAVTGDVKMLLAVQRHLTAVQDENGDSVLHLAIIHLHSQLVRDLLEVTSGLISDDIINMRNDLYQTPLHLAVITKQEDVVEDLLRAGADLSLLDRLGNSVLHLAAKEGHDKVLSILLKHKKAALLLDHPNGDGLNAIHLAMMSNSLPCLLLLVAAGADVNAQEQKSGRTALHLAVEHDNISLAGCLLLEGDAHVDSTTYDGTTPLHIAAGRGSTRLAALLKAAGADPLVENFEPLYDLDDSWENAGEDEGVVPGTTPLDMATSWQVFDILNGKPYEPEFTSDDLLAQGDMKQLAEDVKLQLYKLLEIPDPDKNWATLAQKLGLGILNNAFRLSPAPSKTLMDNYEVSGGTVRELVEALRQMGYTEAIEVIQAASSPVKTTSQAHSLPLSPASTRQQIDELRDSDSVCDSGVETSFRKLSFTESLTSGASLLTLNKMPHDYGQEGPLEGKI
Chain of Nuclear factor erythroid 2-related factor 2 (Homo sapiens) (Q16236 whole entry, looked up): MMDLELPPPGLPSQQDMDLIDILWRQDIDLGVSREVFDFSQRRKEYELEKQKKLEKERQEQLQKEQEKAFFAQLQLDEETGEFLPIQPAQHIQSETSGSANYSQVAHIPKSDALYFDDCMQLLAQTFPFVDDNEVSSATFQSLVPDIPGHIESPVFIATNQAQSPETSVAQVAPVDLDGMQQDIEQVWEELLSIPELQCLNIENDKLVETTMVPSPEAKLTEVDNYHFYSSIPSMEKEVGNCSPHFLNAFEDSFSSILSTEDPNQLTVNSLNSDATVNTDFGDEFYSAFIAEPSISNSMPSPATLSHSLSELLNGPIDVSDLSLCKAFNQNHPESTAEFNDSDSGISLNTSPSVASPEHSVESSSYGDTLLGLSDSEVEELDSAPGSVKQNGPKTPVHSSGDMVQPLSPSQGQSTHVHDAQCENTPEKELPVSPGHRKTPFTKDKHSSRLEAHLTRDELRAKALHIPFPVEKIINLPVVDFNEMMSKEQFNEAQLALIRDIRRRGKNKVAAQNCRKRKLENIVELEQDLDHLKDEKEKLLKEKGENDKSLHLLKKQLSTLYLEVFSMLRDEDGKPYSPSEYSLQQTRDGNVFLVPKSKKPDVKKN
Chain of Signal transducer and activator of transcription 3 (Homo sapiens) (P40763 whole entry, looked up): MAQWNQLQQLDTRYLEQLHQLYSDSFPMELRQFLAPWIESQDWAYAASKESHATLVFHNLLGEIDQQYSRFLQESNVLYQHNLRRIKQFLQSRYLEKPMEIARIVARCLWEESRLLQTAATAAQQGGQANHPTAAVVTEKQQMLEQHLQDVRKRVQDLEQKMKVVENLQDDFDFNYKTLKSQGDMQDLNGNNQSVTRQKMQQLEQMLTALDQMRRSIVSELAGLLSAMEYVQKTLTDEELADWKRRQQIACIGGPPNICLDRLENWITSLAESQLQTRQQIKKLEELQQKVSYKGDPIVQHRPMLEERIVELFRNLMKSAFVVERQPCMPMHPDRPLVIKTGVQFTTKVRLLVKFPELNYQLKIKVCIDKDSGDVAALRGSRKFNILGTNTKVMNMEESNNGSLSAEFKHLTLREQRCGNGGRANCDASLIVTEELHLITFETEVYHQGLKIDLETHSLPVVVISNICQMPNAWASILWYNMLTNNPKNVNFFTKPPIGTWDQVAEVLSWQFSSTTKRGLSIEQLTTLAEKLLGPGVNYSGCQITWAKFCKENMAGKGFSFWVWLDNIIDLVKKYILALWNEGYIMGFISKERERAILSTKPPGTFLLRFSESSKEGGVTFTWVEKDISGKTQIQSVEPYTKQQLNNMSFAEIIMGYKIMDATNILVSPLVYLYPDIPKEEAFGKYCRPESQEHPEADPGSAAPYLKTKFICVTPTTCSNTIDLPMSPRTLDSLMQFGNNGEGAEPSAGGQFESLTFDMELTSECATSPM

## C#CC(C)(C)NC(=O)c1cc(Cl)cc(Cl)c1
[1]
  outcome: inactive
[2]
  outcome: inactive
MYC, MYC (gene 4609)
  outcome: inactive
[3]
  outcome: inactive
[4]
  AC50: 50 µM (active)
[5]
  outcome: inactive
[6]
  outcome: inactive
[7]
  outcome: inactive
[8]
  outcome: inactive
[9]
  outcome: inactive
[10]
  outcome: inactive
[11]
  outcome: inactive
[12]
  outcome: inactive
[13]
  outcome: inactive
[14]
  outcome: inactive
[15]
  outcome: inactive
[16]
  outcome: inactive

## CCCOCC(=Nc1ccc(Cl)cc1C(F)(F)F)n1ccnc1
[1]
  AC50: 12.8 µM (active)
[2]
  AC50: 17.1 µM (active)
[17]
  AC50: 78.7 µM (active)
MYC, MYC (gene 4609)
  AC50: 50 µM (active)
[3]
  AC50: 84.3 µM (active)
[4]
  AC50: 28.3 µM (active)
[5]
  outcome: inactive
[6]
  AC50: 80.7 µM (active)
[7]
  AC50: 81.8 µM (active)
[8]
  AC50: 21.4 µM (active)
[9]
  AC50: 11.5 µM (active)
[10]
  outcome: inactive
[11]
  outcome: inactive
[12]
  outcome: inactive
[13]
  AC50: 50 µM (active)
[14]
  AC50: 15.8 µM (active)
[15]
  AC50: 66.6 µM (active)
[16]
  AC50: 50 µM (active)

## CCCCSP(=O)(SCCCC)SCCCC
[1]
  AC50: 68.5 µM (active)
[2]
  outcome: inactive
[17]
  outcome: inactive
MYC, MYC (gene 4609)
  outcome: inactive
[3]
  outcome: inactive
[4]
  outcome: inactive
[6]
  outcome: inactive
[7]
  outcome: inactive
[8]
  AC50: 78.9 µM (active)
[10]
  outcome: inactive
[11]
  AC50: 78 µM (active)
[12]
  outcome: inactive
[13]
  outcome: inactive
[14]
  outcome: inactive
[15]
  outcome: inactive
[16]
  outcome: inactive

## CCOP(=O)(SC(C)CC)N1CCSC1=O (stereo unspecified)
[1]
  outcome: inactive
[2]
  outcome: inactive
MYC, MYC (gene 4609)
  outcome: inactive
[3]
  outcome: inactive
[4]
  AC50: 26.2 µM (active)
[6]
  outcome: inactive
[7]
  outcome: inactive
[8]
  outcome: inactive
[10]
  outcome: inactive
[11]
  outcome: inactive
[12]
  outcome: inactive
[13]
  outcome: inactive
[14]
  outcome: inactive
[15]
  outcome: inactive
[16]
  outcome: inactive

## CCc1cnc(C2=NC(C)(C(C)C)C(=O)N2)c(C(=O)O)c1 (stereo unspecified)
[1]
  outcome: inactive
[2]
  outcome: inactive
[17]
  outcome: inactive
MYC, MYC (gene 4609)
  outcome: inactive
[3]
  outcome: inactive
[4]
  outcome: inactive
[6]
  outcome: inactive
[7]
  outcome: inactive
[8]
  outcome: inactive
[9]
  outcome: inactive
[10]
  outcome: inactive
[11]
  outcome: inactive
[12]
  outcome: inactive
[13]
  outcome: inactive
[14]
  outcome: inactive
[15]
  outcome: inactive
[18]
  outcome: inactive
[16]
  outcome: inactive

## CCOC(=O)CC(SP(=O)(OC)OC)C(=O)OCC (stereo unspecified)
[1]
  outcome: inactive
[2]
  outcome: inactive
[17]
  outcome: inactive
MYC, MYC (gene 4609)
  outcome: inactive
[3]
  outcome: inactive
[4]
  outcome: inactive
[5]
  outcome: inactive
[6]
  outcome: inactive
[7]
  outcome: inactive
[8]
  outcome: inactive
[10]
  outcome: inactive
[11]
  outcome: inactive
[12]
  outcome: inactive
[13]
  outcome: inactive
[14]
  outcome: inactive
[15]
  outcome: inactive
[16]
  outcome: inactive

## CN(C)NC(=O)CCC(=O)O
[1]
  outcome: inactive
[2]
  outcome: inactive
[17]
  outcome: inactive
MYC, MYC (gene 4609)
  outcome: inactive
[3]
  outcome: inactive
[4]
  outcome: inactive
[5]
  outcome: inactive
[6]
  outcome: inactive
[7]
  outcome: inactive
[8]
  outcome: inactive
[10]
  outcome: inactive
[11]
  outcome: inactive
[12]
  outcome: inactive
[13]
  outcome: inactive
[14]
  outcome: inactive
[15]
  outcome: inactive
[16]
  outcome: inactive

## CCCOc1nn(C(=O)NS(=O)(=O)c2ccccc2C(=O)OC)c(=O)n1C
[1]
  outcome: inactive
[2]
  outcome: inactive
[17]
  outcome: inactive
MYC, MYC (gene 4609)
  outcome: inactive
[3]
  outcome: inactive
[4]
  outcome: inactive
[5]
  outcome: inactive
[6]
  outcome: inactive
[7]
  outcome: inactive
[8]
  outcome: inactive
[9]
  outcome: inactive
[10]
  outcome: inactive
[11]
  outcome: inactive
[12]
  outcome: inactive
[13]
  outcome: inactive
[14]
  outcome: inactive
[15]
  outcome: inactive
[16]
  outcome: inactive
